Hit rate of the full screen: of about 2,400 compounds, about 360 (15%) were called active.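 Rule for the calls: active = viability falls under 70% at one or more tested concentrations, taken as toxicity; inactive = viability stays over 70% at every dose.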 A selection follows. Entries with a potency or affinity are not part of this list.

The assay can be described thus: viability loss in HeLa cells – cytotoxicity control for MgcRacGAP inhibitor project, dose response (AID 624300). The conditions noted are these: CellTiter-Glo luminescence, 24 h; series mostly up to 100 µM.
Consider `CCOc1cc(/C=N\NC(=O)c2c(C)nc3ccccn23)ccc1O`, for which the molecule was classed as inactive.

For `Oc1ccc(-c2cn3c(n2)SCC3)cc1`, the result was inactive.

As for `CCN(CC)c1ccc(NC(=O)COc2ccc(-n3cnnn3)cc2)cc1`, the molecule was called inactive.

Take `COc1cc(/C=C/CN2CCC(CO)(CC3CCCCO3)CC2)ccc1O` (stereo not drawn): the result was inactive.

For `CC(NS(=O)(=O)c1ccc(Cl)cc1)C(=O)OCC(=O)Nc1ccc(N(C)C)cc1` (stereo not drawn), the molecule was called inactive.

On to `COC(=O)c1c(NC(=O)CCNCc2ccco2)sc2c1CCC2`, for which the outcome was inactive.

Take `CCN(CC)CCCNCC(=O)Nc1ccc2c(c1)CCC2`: the molecule was called inactive.

With `O=c1c2ccccc2n2c(=S)[nH]nc2n1-c1ccccc1`, the outcome was inactive.

On to `CN(C)C=NC1=NN(c2cccc(C(F)(F)F)c2)CC1`, for which the outcome was inactive.

Take `Cc1ccc(N2C(N)=C(C#N)C3(C(=O)N(C)c4ccccc43)C3=C2CC(C)(C)CC3=O)cc1Cl` (stereo not drawn): the molecule was classed as inactive.

In the case of `C=C1CC(C(=O)N/N=C/c2ccc(O)cc2)C1`, the call was inactive.

For `COc1ccc(N2C(=O)/C(=C/N(C)C)NC2=S)cc1`, the result was inactive.

Turning to `COc1cccc(-c2cc(C(=O)N3CCN(c4ccc(F)cc4)CC3)no2)c1`, the result was inactive.

As to `O=c1c2ccc(F)cc2sn1-c1ccccc1`, the molecule was called inactive.

Regarding `CC(=O)Nc1ccc2sn(-c3ccccc3)c(=O)c2c1`, the molecule was called inactive.

Regarding `NS(=O)(=O)c1ccc(CCNCC(=O)N2CCC(Cc3ccccc3)CC2)cc1`, the molecule was classed as inactive.

Take `CSC1=NN(c2ccccc2)CN(c2ccccc2)N1C`: the call was inactive.

On to `O=C(CNc1ccc(Oc2ccccc2)cc1)N1CCOCC1`, for which the outcome was inactive.

Consider `COCC(C)NCc1ccccc1C` (stereo not drawn), for which the result was inactive.

For the molecule `C[n+]1ccc(/C=C/c2ccccc2O)c2ccccc21`, the outcome was inactive.

For `CCOc1ccccc1N1CCN(C/C=C/c2ccc(N(C)C)cc2)CC1`, the outcome was inactive.

`CN(C)c1ccc(C=Cc2cnccn2)cc1`: the call was inactive.

For `CCOCCCn1c(=O)c2ccccc2n2c(=S)[nH]nc12`, the call was inactive.

Regarding `COc1cc(/C=C(/NC(=O)c2ccccc2)C(=O)Nc2ccc(O)cc2)c([N+](=O)[O-])cc1OC`, the result was inactive.

Regarding `COc1ccc(CN2CCN(Cc3ccc(C(F)(F)F)cc3)CC2)cc1`, the outcome was inactive.

With `O=C(NCc1ccccc1)/C(=C\c1ccc(O)cc1)NC(=O)c1ccco1`, the outcome was inactive.

With `CC(C)C1=Nc2cccc3cccc(c23)N1`, the outcome was inactive.

Take `COc1ccc(OC(=O)COc2cccc(C)c2)cc1`: the molecule was classed as inactive.

As for `ON=C1c2ccccc2-c2ccc(O)cc21`, the call was inactive.

Consider `CN(C)c1ccc2cc(S(=O)(=O)O)cc(O)c2c1`, for which the call was inactive.

`O=C(O)c1ccc2c(c1)C(=O)/C(=C\c1ccco1)C2=O`: the molecule was classed as inactive.

For the molecule `Clc1nc(NCc2cccnc2)nc(N2CCOCC2)n1`, the call was inactive.

With `COc1cc(N)ccc1NC(=O)c1cccs1`, the outcome was inactive.

For the molecule `COc1ccc(NC2CCCN(C(=O)c3ccc(C)nc3)C2)cc1` (stereo not drawn), the result was inactive.

Consider `COc1cc(/C=C/C(=O)OCC(=O)NCCC2=CCCCC2)ccc1O`, for which the molecule was classed as inactive.

With `COc1ccc(OC)c(CN2CCSCC2)c1`, the molecule was called inactive.

With `CCOc1cc(N2CCOCC2)c(OCC)cc1NC(=O)c1ccc(C)s1`, the result was inactive.

As for `CCOC(=O)SC1=N/C(=C\c2ccc(N(C)C)cc2)C(=O)S1`, the call was inactive.

`CN(C)c1cc2c3ccccc3n(C)c2cc1N`: the call was inactive.

For the molecule `Cc1ccc(/C=[N+](\[O-])c2ccc(N(C)C)cc2)c2nsnc12`, the molecule was classed as inactive.

On to `COc1ccc(NC2=NCCC2)cc1`, for which the molecule was called inactive.

Regarding `COc1cc(/C=C/C(=O)OCC(=O)N2CCC(Cc3ccccc3)CC2)ccc1O`, the molecule was classed as inactive.

For `Cc1ccc2oc(=O)c(/C=C(\O)c3ccccc3)nc2c1`, the molecule was classed as inactive.

As to `C/C(=N\NC(=O)CSCc1ccccc1Cl)c1cc(O)ccc1O`, the outcome was inactive.

For `COc1ccc(C(=O)Nc2ccc(N3CCCCCC3)cc2)cc1S(=O)(=O)N1CCOCC1`, the outcome was inactive.

Take `CCOc1ccc(Nc2n[nH]c(=S)s2)cc1`: the molecule was classed as inactive.

Regarding `COc1cc(/C=N\NC(=O)CNC(=O)C(c2ccccc2)c2ccccc2)ccc1O`, the molecule was classed as inactive.

On to `CSc1ncnc2c1ncn2CCCNc1ccc(C)c(C)c1`, for which the outcome was inactive.

As to `CCOC(=O)c1sc(/N=C/c2c(O)ccc3ccccc23)cc1C`, the outcome was inactive.

For the molecule `Nc1ccc(Nc2nc(-c3cc4ccccc4oc3=O)cs2)cc1`, the molecule was called inactive.

In the case of `Nc1ccc2c(c1Br)Cc1ccccc1-2`, the call was inactive.

`COc1cc(CN2CCN(Cc3ccc(C(F)(F)F)cc3)CC2)cc(OC)c1OC`: the result was inactive.

For `Nc1c(Cl)cc(NC(=O)c2ccccc2C(=O)O)cc1Br`, the molecule was classed as inactive.

On to `COc1ccc2c(c1OC)C(=O)OC2CC(=O)c1ccc(O)c(O)c1` (stereo not drawn), for which the outcome was inactive.

With `O=C(/C=C/c1ccc(O)c(O)c1)NC(=O)c1ccccc1O`, the molecule was classed as inactive.

As to `COc1ccc(/C=N/NC(=O)c2ccc(CSc3nc(C)cc(C)n3)cc2)cc1O`, the result was inactive.

For `O=C(COc1cccc2cccnc12)N/N=C/c1ccc(O)cc1`, the outcome was inactive.

Regarding `COc1ccc(NC(=O)c2cccc(-c3ccc(O)cc3)c2)cn1`, the call was inactive.

Regarding `O=C(Nc1ccccc1)c1cccc(-c2nnc(-c3ccccc3)o2)c1`, the call was inactive.

Regarding `O=C(CN1CCCCCC1)NCC1CCCO1` (stereo not drawn), the molecule was called inactive.

For `C#CCOCCOCCOCCNc1nc(N2CCN(C(=O)C([C@@H](C)O)n3cc([C@@H](N)CCCCN)nn3)CC2)nc(N2CCN(C(=O)[C@H](CO)n3cc([C@@H](N)C(C)C)nn3)CC2)n1` (stereo partly drawn), the result was inactive.

Take `OCCN(C=NC1=NN(c2cccc(C(F)(F)F)c2)CC1)CCO`: the outcome was inactive.

For `O=C(N/N=C/c1ccc(O)c(O)c1)c1ccc(-n2cnnn2)cc1`, the molecule was classed as inactive.

For the molecule `Cc1cc(-c2n[nH]c(=S)n2/N=C/c2sccc2C)n[nH]1`, the call was inactive.

On to `COc1ccc(NCCC#N)cc1`, for which the result was inactive.

For the molecule `COc1ccc(NC2CCCN(C(=O)c3cccc(N(C)C)c3)C2)cc1` (stereo not drawn), the molecule was classed as inactive.

`CCOc1cc(N2CCOCC2)c(OCC)cc1NCC(=O)N1CCN(Cc2ccccc2)CC1`: the call was inactive.

`Nc1ccc(N2CCN(c3cccc(Cl)c3)CC2)cc1`: the molecule was called inactive.

In the case of `Cc1[nH]n(-c2ccccc2)c(=O)c1/C=N/N(C)c1ccccc1`, the outcome was inactive.

With `Brc1cccc(OCCN2CCOCC2)c1`, the call was inactive.

For the molecule `CCS(=O)(=O)NC(C)C(c1cccs1)N1CCN(c2ccc(OC)cc2)CC1` (stereo not drawn), the molecule was classed as inactive.

Consider `O=C1CCCCCN1Sc1ccccc1`, for which the call was inactive.

Take `C=C1c2cccc(O)c2C(O)=C2C(=O)[C@]3(O)C(O)=C(C(N)=O)C(=O)[C@@H](N(C)C)[C@@H]3[C@@H](O)[C@H]12`: the outcome was inactive.

For `CCOc1cc(-c2cc(-c3ccc(N)cc3)nc(N)c2C#N)ccc1O`, the result was inactive.

In the case of `CCOc1cc(-c2cc(-c3ccccc3)nc(N)c2C#N)ccc1O`, the outcome was inactive.

For the molecule `CCOc1cc(/C=N/NC(=O)c2ccccc2-n2cccc2)ccc1O`, the result was inactive.

Take `Nc1ccc2nc(-c3ccc(Cl)cc3)[nH]c2c1`: the molecule was classed as inactive.

For the molecule `Nc1ccc2nc(-c3cccnc3)[nH]c2c1`, the outcome was inactive.

Take `COc1cc(CNC2CCCCC2OC)cc(OC)c1` (stereo not drawn): the molecule was called inactive.

Regarding `COc1ccc2c3c(cccc13)N(C)N=C2C`, the result was inactive.

For the molecule `Cc1cccc(N2CCC(N=CN(C)C)=N2)c1`, the call was inactive.

Consider `CCOC(=O)N/N=C/c1ccc(N(CC)CC)cc1O`, for which the molecule was classed as inactive.

`O=C(CCC(=O)Nc1ccc(F)cc1)N/N=C/c1ccc(O)cc1`: the molecule was classed as inactive.

On to `Cc1cc(N2CCCC2)ccc1NC(=O)CN1C(=O)NC2(CCCCC2)C1=O`, for which the outcome was inactive.

Take `COc1cc(CN(C)CCc2ccccn2)cc(OC)c1OC`: the molecule was called inactive.

In the case of `COc1ccc(CN(C)CCc2ccccn2)cc1OC`, the result was inactive.

As for `COc1cc(/C(C)=N/N2CCN(Cc3ccc(C)cc3)CC2)ccc1O`, the call was inactive.

Regarding `O=C(CN1CCN(S(=O)(=O)c2ccccc2F)CC1)N1CCc2ccccc2C1`, the molecule was called inactive.

`O=C(O)CCCn1c(=S)[nH]c2c(sc3ccc([N+](=O)[O-])cc32)c1=O`: the result was inactive.

As for `O=c1c2sc3ccccc3c2[nH]c(=S)n1CCN1CCOCC1`, the molecule was classed as inactive.

For `COc1cc(/C=N/NC(=O)c2cnccn2)ccc1O`, the outcome was inactive.

On to `CC1CN(CCCCN2C(=O)c3ccccc3C2=O)CC(C)O1` (stereo not drawn), for which the molecule was classed as inactive.

As for `CCCCN(CCCC)CCNC(=O)CSCc1ccc(C)cc1`, the outcome was inactive.

For the molecule `CCCCN(CC)CCNC(=O)CCC(=O)Nc1ccc2nc(N3CCN(C)CC3)cc(C)c2c1`, the molecule was classed as inactive.

`CC1(C)Nc2cccc3cccc(c23)N1`: the outcome was inactive.

On to `COc1ccc(Br)cc1CN1CCC(N2CCCC2)CC1`, for which the result was inactive.

Consider `CCOc1ccc(NCc2cccn2-c2nnc(N3CCC(C(=O)NCCCN4CCCCC4)CC3)s2)cc1`, for which the result was inactive.

As for `CC(/C=C/c1ccc(O)cc1)=N/O`, the molecule was classed as inactive.

Consider `COc1ccc(NC2CCCN(C(=O)CSc3ccccc3)C2)cc1OC` (stereo not drawn), for which the call was inactive.

In the case of `CC1(C)OC(=O)C(=Cc2ccc(-c3ccc(S(N)(=O)=O)cc3)o2)C(=O)O1`, the outcome was inactive.

Regarding `Cc1ccc(/C=C2/C(=O)ON=C2c2ccccc2)o1`, the outcome was inactive.

As for `Cc1ccc(/C=C2/C(=O)c3ccc(C(=O)O)cc3C2=O)o1`, the result was inactive.

With `O=S(=O)(O)c1cc(O)c2cc(Nc3ccccc3)ccc2c1`, the call was inactive.

With `Nc1ccccc1Nc1cccc(C(F)(F)F)c1`, the call was inactive.

Regarding `CCOC(=O)c1[nH]c2ccc(C)cc2c1N`, the call was inactive.

Turning to `COc1cc(/C=C/C(=O)OCc2cn3cc(Cl)ccc3n2)ccc1O`, the outcome was inactive.

Regarding `CC(=O)Nc1ccc(Nc2ccccc2)cc1`, the molecule was called inactive.

As to `O=C(Nc1ccc(Nc2ccccc2)cc1)C1CC1`, the molecule was called inactive.

Consider `Cc1oc(-c2ccccc2)cc1C(=O)Nc1ccc(N(C)C)cc1`, for which the molecule was classed as inactive.

As to `O=C(O)c1ccccc1C(=O)Nc1ccc(Nc2ccccc2)cc1`, the call was inactive.

Consider `CCN1CCN(c2ccc(N=Cc3ccc(O)cc3O)cc2)CC1`, for which the molecule was called inactive.

As to `Cc1ccc(C)c(OCCCCN2CCCCC2)c1`, the outcome was inactive.

Turning to `CCOc1cc(/C=C/c2cccc[n+]2C)ccc1O`, the outcome was inactive.

As for `c1csc(CNc2ccc3c(c2)OCCO3)c1`, the molecule was called inactive.

For the molecule `Cc1ccc(S(=O)(=O)Oc2ccc(/C=C3\C(=N)N4N=C(S(C)(=O)=O)SC4=NC3=O)cc2)cc1`, the molecule was called inactive.

`CCN(CC(=O)NCc1ccc(F)cc1)C(=O)CN1CCN(c2ccc(OC)cc2)CC1`: the call was inactive.

Take `O=C(CNCC1CCCO1)Nc1ccc(N2CCCCCC2)cc1` (stereo not drawn): the molecule was classed as inactive.

Consider `Cc1ccccc1N1C(S)=C(C#N)C(=O)NC1c1cccs1` (stereo not drawn), for which the outcome was inactive.

Source of the values: PubChem BioAssay AID624300 (Southern Research Specialized Biocontainment Screening …, 2012).
